67 molecules from PubChem BioAssay AID927 (National Center for Advancing Translational Sciences (NCATS), 2007) can be followed below.

Hit rate of the full screen: of about 60,000 compounds, about 65 (0.1%) were called active. What follows is part of a selection rich in actives, with near analogues and random picks from the rest. Unmarked numbers belong to inactive results. Calls follow the shape of the dose curve; as a rule, active = well fitted inhibition curve with a large enough effect; inconclusive = small, poorly fitted or top-dose-only effect; inactive = no such curve, though single readings can be large or run the other way. Non-standard residues stand in square brackets, D forms with d. Residues, ends and D or L forms follow the SMILES beside them. ξ: configuration not given here. ξV = CC(C)C(N)C(=O)O
Potency is read from the fitted curve at half-maximal effect.

The target of this test is Ubiquitin carboxyl-terminal hydrolase 2 (Homo sapiens) (UniProt O75604). The test is described as follows: qHTS Assay for Inhibitors of Ubiquitin-specific Protease USP2a. Also: nearly all actives have a fitted effect of over 60% in size. The following applies: USP2a enzymatic assay; Potency: qHTS inhibition; series mostly up to 38.3 µM; activity change, negative = inhibition: at the top concentration. The source says: NIH Molecular Libraries Screening Centers Network [MLSCN]
Chain of Ubiquitin carboxyl-terminal hydrolase 2 (Homo sapiens) (O75604 whole entry, looked up): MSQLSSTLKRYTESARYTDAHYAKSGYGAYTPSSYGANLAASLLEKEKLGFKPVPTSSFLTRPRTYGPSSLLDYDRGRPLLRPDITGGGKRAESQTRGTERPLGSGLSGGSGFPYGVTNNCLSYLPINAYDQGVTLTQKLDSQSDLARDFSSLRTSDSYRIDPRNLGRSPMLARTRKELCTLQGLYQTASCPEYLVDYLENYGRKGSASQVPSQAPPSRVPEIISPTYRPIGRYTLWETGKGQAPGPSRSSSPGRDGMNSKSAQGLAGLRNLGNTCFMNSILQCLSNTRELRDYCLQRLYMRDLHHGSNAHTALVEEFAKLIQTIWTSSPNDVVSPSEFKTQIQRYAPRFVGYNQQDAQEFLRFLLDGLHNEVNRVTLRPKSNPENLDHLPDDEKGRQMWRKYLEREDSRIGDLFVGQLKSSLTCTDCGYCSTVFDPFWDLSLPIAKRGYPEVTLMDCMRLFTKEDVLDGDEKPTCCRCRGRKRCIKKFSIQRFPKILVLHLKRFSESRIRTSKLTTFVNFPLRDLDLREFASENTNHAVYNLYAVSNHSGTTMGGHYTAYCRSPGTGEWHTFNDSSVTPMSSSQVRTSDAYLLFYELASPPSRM
NIH Chemical Genomics Center [NCGC]
PI Name: Nicholson, Ben. Progenra Inc, Malvern, PA
Homeostasis of cellular proteins is maintained through a combination of synthesis and degradation. The pathway that accounts for the majority of protein degradation is the ubiquitin-proteasomal pathway. Ubiquitin (Ub) is highly conserved in all cells and the generation of a multi-Ub chain typically targets proteins for degradation by the proteasome. However, ubiquitination is highly reversible and dynamic. Deubiquitination, the reverse process, is catalyzed through the action of enzymes referred to as isopeptidases or deubiquitinating enzymes (DUBs). This group of enzymes is collectively responsible for maintaining adequate pools of free ubiquitin and regulating the ubiquitination status of cellular proteins. The class of DUBs referred to as the ubiquitin-specific proteases (USP) family functions endoproteolytically to cleave Ub chains from a wide range of protein substrates. USP2a deubiquitinates fatty acid synthase (FASN) which has recently been identified as an emerging oncology target. To identify inhibitors of USP2a a cell-free assay was employed.
The reporter enzyme chosen is phospholipase A2 (PLA2), which has an absolute requirement for a free amino terminus. Thus, fusion of a UBL to the N-terminus of PLA2 inactivates PLA2. When the UBL-PLA2 reporter enzyme is cleaved by USP2, the activated reporter can subsequently act on its substrate, which is the commercially available NBD C6-HPC (Invitrogen). Thus, this coupled assay gives a fluorescent read-out, which is generated through the cleavage of the PLA2 reporter enzyme. The assay, developed by Progenra, Inc. uses Ub-PLA2 and USP2a at near equal and low (nM) amounts and has been licensed for sale by LifeSensors, Inc. as the Ub-IsoPro1 kit.
NCGC Assay Protocol Summary:
The assay buffer, prepared fresh at the day of the assay, contains 20mM Tris-HCl pH 8.0, 2mM CaCl2, 2mM beta-Mercaptoethanol, 0.1% DMSO. 3ul of 40nM (20nM final) USP2 core, which is stored on ice, is dispensed into a medium-binding black solid Kalypsys 1,536 well plate using the Kalypsys dispenser. The assay plate is then pinned with 23nL compound with the Kalypsys pintool in columns 5-48. The controls are pinned as follows: column 1&2 two-fold dilutions of 2M NEM in duplicate; column 3 DMSO; column 4 2M NEM (final concentration 38.2mM). The assay plate is incubated at RT for 30min. Subsequently, 3uL of 40nM (20nM final) Ub-PLA2 and 40uM (20uM final) NBD C6-HPC (stored on ice and protected from light) were dispensed into the plate using the Kalypsys dispenser. Plates were read immediately (0 Hour) on an Envision (Perkin Elmer) plate reader using the following wavelengths Ex 460nm /Em 535nm. Then, the assay plates were incubated for 2.5 hours and read again on the Envision using the same settings
Data were normalized to the to AC100 inhibition (NEM). Concentration-response curves were fitted to the normalized data and the concentration-response curves were then classified based on curve quality (r2), response magnitude and degree of measured activity. The time zero reading was used to flag fluorescence artifacts.
Keywords: ubiquitination, deubiquitination, proteases, profluorescent, MLSMR, MLSCN, NIH Roadmap, qHTS, NCGC
(In qHTS, concentration-response curves come from the screen itself.)
In the case of `CCCn1c(=O)c2ccccc2n2c(SCC(=O)/C(C#N)=C(\C)N)nnc12`, the “activity change, negative = inhibition” value is 5.46%.
On the same count and under the same terms, then `O=c1c2ccccc2oc2nc(C3CCCCC3)n(Cc3ccco3)c(=O)c12`, with 0.85%; and `Cc1cccc(C(=O)Nc2ccc(CC(=O)O)cc2)c1`, with 3%; and `COC(=O)COc1ccc(S(=O)(=O)N2CCOCC2)cc1`, with 3.69%.
Still for that read-out and setting: as for `CC(=O)c1c(N2CCOCC2)nc(=S)n(Cc2ccccc2)c1C`, the figure is 3.47%; as for `CCOC(=O)[C@H]1CCC[C@@H](NS(=O)(=O)c2ccc(NC(C)=O)cc2)C1`, 5.45%; as for `CCC(=O)N1c2ccc(S(=O)(=O)CCC(=O)N3CCN(c4ccccc4)CC3)cc2CC1C` (configuration not stated), 9.9%.
Take `CC(=O)Nc1ccc(S(=O)(=O)N2CCC(N(C)CCC(C)C)CC2)cc1`: the “activity change, negative = inhibition” value is 4%.
For `Cc1nc2nc(COc3ccccc3)[nH]n2c(=O)c1C`, the “activity change, negative = inhibition” value is -5.15%.
Same read-out and setting: then `C=C(C)C1CC=C(CO)CC1` (configuration not stated), with -3.8%; and `CCOC(=O)C(CCOc1cccc(CC)c1)C(=O)OCC`, with -5.22%; and `CC(=O)NC(C(=O)NCC(N)=O)C(C)C` (configuration not stated) (Ac-[ξV]-Gly-NH2), with -3.58%.
On the same count and under the same terms, as for `COC(=O)Nc1ncc(CN2C(=O)c3ccccc3C2=O)s1`, the figure is 12%; as for `O=C(CSc1nnc(-c2cccs2)n1-c1ccccc1)N1CCN(C(=O)c2ccco2)CC1`, -9.08%.
On the same count and under the same terms, then `O=C(Cn1c(=O)sc2ccccc21)Nc1ccc2c(c1)OCCO2`, with 7.89%.
On to `O=C(NCCCNCc1ccccc1)c1ccc(/C=N/O)nc1`, for which the activity change, negative = inhibition was 5.49% [at 7.66 µM].
As for `CCOc1ccccc1Nc1nnc(SCc2ccc(C(=O)OC)o2)s1`, the “activity change, negative = inhibition” value is 10.2%.
On the same count and under the same terms, as for `CCN(CC)CCN1C(=O)C(=O)/C(=C(/O)c2ccccc2)C1c1ccccc1F` (configuration not stated), the figure is 6.03%; as for `FC(F)(F)c1ccccc1-c1nc(-n2ccnc2)c2ccccc2n1`, -26.3%.
Same read-out and setting: then `CC(=O)Nc1ccc(S(=O)(=O)N2CCSCC2)cc1`, with -7.08%; and `CC1(C)C(=O)Nc2ccccc2N1C(=O)COC(=O)Cn1cnc2ccccc2c1=O`, with 4.1%.
On the same count and under the same terms, as for `CC12C(=O)N(n3cnnc3)C(=O)C1C1C=CC2C1` (configuration not stated), the figure is 0.802%; as for `COc1ccc(C2CC(=O)C=C(NCC3CCCO3)C2)cc1` (configuration not stated), 2.62%; as for `C=C1C(=O)C23C(O)C1CCC2[C@]12COC3(O)C(O)C1C(C)(C)CC[C@H]2O` (some centres not stated), 37.5%.
With `O=C(Nc1cccc(F)c1)N1CC2(CCN(C(=O)c3csnn3)CC2)C1`, the “activity change, negative = inhibition” value is 12.9%.
The same measure, in the same setting: as for `CCOC(=O)c1ccc(NC(=O)CSc2nnc(COc3ccccc3OC)n2C)cc1`, the figure is 9.55%; as for `CCC1=C/C(=C\c2ccc3c(c2)OCO3)C(=O)S1`, 41.1%.
Consider `COC1C[C@@H](O[C@@H]2C(C)C(=O)OC(C)C(C)C(O)C(C)C(=O)[C@@]3(CO3)CC(C)C(OC3OC(C)CC(N(C)C)C3O)C2C)OC(C)[C@@H]1O` (some centres not stated), for which the “activity change, negative = inhibition” value is 9.14%.
Still for that read-out and setting: then `O=C(Nc1ccc2c(c1)OCO2)C1CC(c2c(F)cccc2Cl)=NO1` (configuration not stated), with -8.71%.
Still for that read-out and setting: as for `CN1CC(=O)N=C1N`, the figure is 6.52%; as for `CCOc1c(N2CCCCC2)c(=O)c1=O`, -9.98%.
The same measure, in the same setting: then `Nc1ncnc2c1ncn2C1CC(O)C(CO)O1` (configuration not stated), with -5.52%; and `CCN(CC)CCNC(=O)Cn1cnc2sc(C)c(S(=O)(=O)N3CCOCC3)c2c1=O`, with -2.24%; and `O=C(NCCSc1ccccc1)c1ccco1`, with 4.74%.
As to `CC(C)NC(=O)N1CC[C@@]2(CCCN(C(=O)c3cccn3C)C2)C1`, the “activity change, negative = inhibition” value is 15.7%.
The same measure, in the same setting: as for `Cc1c(NC(=O)Nc2ccccc2Cl)sc(=S)n1C`, the figure is -28.8%; as for `CCOc1cccc(C(=O)Nc2cccnc2)c1`, 3.24%.
In the case of `CCN(Cc1ccncc1)C(=O)c1cccc(S(=O)(=O)N2CCOCC2)c1`, the “activity change, negative = inhibition” value was -1.77%.
As to `C=C[C@](C)(O)CCC1C(=C)CCC2[C@@](C)(CO)CCC[C@@]12C` (some centres not stated), the “activity change, negative = inhibition” value was 1.55%.
On the same count and under the same terms, then `CC1CC[C@@]23CCC4(C)[C@@]5(C)CCC6C(C)(C)C(O)CC[C@@]6(C)C5C=C[C@@]4(OC2=O)C3C1C` (some centres not stated), with 5.73%.
As for `CC(=O)OC1CCC2(O)CC1(C)CCC1C2CC1(C)C` (configuration not stated), the “activity change, negative = inhibition” value is 6.57%.
Still for that read-out and setting: then `Oc1cc(O)c2c(c1)OC(c1ccc(O)c(O)c1)C(O)C2` (configuration not stated), with 12.9%; and `COC(=O)c1cccc(NC(=O)CN2CCC(NC(=O)c3cc(OC)c(OC)c(OC)c3)CC2)c1`, with 20.6%.
`Cc1cccc(-n2ncc3c(N4CCc5ccccc54)ncnc32)c1`: the “activity change, negative = inhibition” value is 2.95%.
Still for that read-out and setting: as for `CC(=O)N1CCN(CCN=CC2=C(O)CC(C)(C)CC2=O)CC1`, the figure is 0.95%.
On the same count and under the same terms, then `CC(C)NC(=O)N1CCC2(CC1)CCN(C(=O)c1cccn1C)CC2`, with 8.09%; and `S=C1SCN(CCN2CCOCC2)CN1Cc1ccccc1`, with -1.7%; and `O=C(c1cc(C(F)(F)F)cc(C(F)(F)F)c1)N1CCC2(CCCN(Cc3ccncc3)C2)CC1`, with 53.1%.
Same read-out and setting: as for `Nc1nc2nc(Cl)[nH]c2c(=O)[nH]1`, the figure is 18.5%; as for `CCN(CC)S(=O)(=O)c1ccc(NC(=O)CN(c2cccc(F)c2)S(C)(=O)=O)cc1`, 25.7%; as for `Cn1cc(-c2nc3cnc(N4CCNCC4)nc3n(CCC#N)c2=O)c2ccccc21`, 212%.
`CC(=O)OCC(=O)[C@@]1(O)CCC2C3CCC4=CC(=O)CC[C@]4(C)C3C(=O)C[C@]21C` (some centres not stated): the “activity change, negative = inhibition” value was -9.52%.
Still for that read-out and setting: as for `CN1CCC2(CC1)CCN(S(=O)(=O)c1ccccc1)CC2`, the figure is -6.81%.
Same read-out and setting: as for `CC(=O)N1CCC2(CCCN(Cc3ccc(C#N)cc3)C2)CC1`, the figure is 15.6%; as for `O=C(C1=C(O)C(=O)N(Cc2ccccc2)C1c1cccnc1)c1ccco1` (configuration not stated), -8.78%.
Same read-out and setting: as for `CCOc1ccccc1N(CC(=O)Nc1ccccc1C(=O)OC)S(C)(=O)=O`, the figure is -1.62% [at 7.66 µM]; as for `CC1(C)OC2CC(=O)OC[C@@]23C1CC(=O)[C@]1(C)C3CC[C@@]2(C)C(c3ccoc3)OC(=O)C3O[C@@]321` (some centres not stated), -0.539%; as for `Cc1ccccc1-c1nc(N(C)Cc2ccco2)c2ccccc2n1`, -9.88%.
Consider `CC[C@@H]1Cc2cc(O)ccc2C2=C1c1ccc(O)cc1C[C@H]2CC`, for which the Potency is 25.1 µM (active).
Take `CC(=O)Nc1ccn(Cc2c(F)cccc2Cl)n1`: the “activity change, negative = inhibition” value is 11.9%.
The same measure, in the same setting: then `Cc1cccc(CC(=O)Nc2c3c(nn2-c2cccc(Cl)c2)CS(=O)C3)c1` (configuration not stated), with 7.15%; and `CC1O[C@@H](Oc2c(-c3ccc(O)c(O)c3)oc3cc(O)cc(O)c3c2=O)C(O)C(O)C1O` (some centres not stated), with -9.94%.
On the same count and under the same terms, then `CCCNc1ncnc2sc(C)c(C)c12`, with -3.55%; and `CC(=O)NC1CC2CCCC(C1)N2CC(=O)Nc1ccccc1` (configuration not stated), with 6.5%; and `Cc1ccc(S(=O)(=O)N(C)CC(=O)NC2CCCC2)cc1`, with 6.82%.
On the same count and under the same terms, then `CCOC(=O)C1Cn2c(nc3c(c2=O)C(C)(CC)Cc2ccccc2-3)S1` (configuration not stated), with -7.77%; and `COc1ccc(N2CCN(CCNC(=O)c3nnc(Cc4c(F)cccc4Cl)o3)CC2)cc1`, with 15.6%.
